Assay results as given in PubChem BioAssay (NCI).
This is part of a sample that, as a whole, favours compounds with a hit. Of some 79,000 tested, about 15% had one in any assay. Active and inactive are the calls of the source. Rule as the data show it: active = growth inhibition above about 70%; inactive = the rest.

Key:
[1] = NCI Yeast Anticancer Drug Screen. Data for the rad50 strain (AID 155);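 also: 0% = growth of vehicle-only cultures of the same strain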; settings: S. cerevisiae rad50 strain growth inhibition; at 50.0 µM; active compounds read high
Outline: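 Growth of the mutant yeast was measured after compound exposure and referenced to vehicle-treated cultures.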

[2] = NCI Yeast Anticancer Drug Screen. Data for the mec2-1 strain (AID 157); settings: S. cerevisiae mec2-1 strain, at 50.0 µM, active compounds read high
Outline: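 Strain: mec2-1 (DNA repair/cell cycle alteration). Compound exposure, then growth measured; inhibition expressed relative to vehicle.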

[3] = NCI Yeast Anticancer Drug Screen. Data for the sgs1 mgt1 strain (AID 161);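 also: 0% = growth of cultures given vehicle only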; settings: S. cerevisiae sgs1 mgt1 strain, at 50.0 µM, active compounds read high
Outline: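 Read-out: growth inhibition vs vehicle controls. Cells: mutant yeast strain deficient in DNA damage repair.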

[4] = NCI Yeast Anticancer Drug Screen. Data for the cln2 rad14 strain (AID 165);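 also: 0% = growth equal to vehicle treated cultures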; settings: S. cerevisiae cln2 rad14 strain, at 50.0 µM, active compounds read high
Outline: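 Compounds are applied to the cln2 rad14 yeast strain, and growth is then compared with that of vehicle-treated cultures to give inhibition.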

[5] = NCI Yeast Anticancer Drug Screen. Data for the bub3 strain (AID 167); settings: S. cerevisiae bub3 mutant strain, at 50.0 µM, active compounds read high
Outline: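 Whole-cell yeast assay. The mutant strain was incubated with compounds, and growth inhibition was determined by comparison with vehicle-treated cells.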

[6] = NCI Yeast Anticancer Drug Screen. Data for the mlh1 rad18 strain (AID 175); settings: S. cerevisiae mlh1 rad18 strain growth inhibition; at 50.0 µM; active compounds read high
Outline: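 Read-out is yeast growth inhibition, calculated against vehicle-only controls. The compound was applied to a strain engineered with DNA damage repair alterations.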

Measured: growth inhibition

Cc1cc(C)c(C(=O)c2ccccc2C(=O)O)c(C)c1
inactive: [1] 0.05% | [2] 11.1% | [3] 3.05% | [4] -89% | [5] 24.5% | [6] -12%

CCC(C(=O)O)C(C)(C)C (configuration not stated)
inactive: [1] 6.8% | [2] 0.55% | [3] 1.8% | [4] -4.9% | [5] -0.3% | [6] 9.3%

O=C1NC(=O)N2CCCOC2C1c1ccccc1 (configuration not stated)
inactive: [1] 0.2% | [2] -5.5% | [3] 0.4% | [4] -10.2% | [5] -2.7% | [6] 22.3%

N.N.N.N.N.O=C([O-])c1nn[n-]n1.[Cl-].[Co+3]
inactive: [1] -0.8% | [2] -1.1% | [3] 7.15% | [4] 23.4% | [5] 3.75% | [6] -7.5%

O=C(O)C1Nc2ccccc2NC1=O (configuration not stated)
inactive: [1] 3.55% | [2] -3.15% | [3] -5.5% | [4] -47% | [5] -4.35% | [6] 3.3%

C/[N+]([O-])=C/c1ncc([N+](=O)[O-])n1CCO
inactive: [1] 4.05% | [2] 5.9% | [3] 7.95% | [4] 25.1% | [5] -3.5% | [6] 25.6%

Cc1cc(C)[n+](C)c(/C=C\c2ccccc2Cl)n1
inactive: [1] 5.2% | [2] -1.7% | [3] 10.6% | [4] 15.2% | [5] -2.5% | [6] 22.1%

Cc1ccc(S(=O)(=O)NN(C)C(=O)c2ccccc2)cc1
inactive: [1] -5.95% | [2] -0.75% | [3] 3.05% | [4] -25.2% | [5] 22.8% | [6] -9.05%

Cc1nc(C(N)=S)sc1C(=O)CC(=O)C(=O)Nc1ccc(Br)cc1
inactive: [1] 2.5% | [2] -38.5% | [3] -24.4% | [4] 1.35% | [5] -25.8% | [6] -14.8%

Clc1ccc(-c2nc3ccccc3cc2N2CCCCC2)cc1
inactive: [1] 26.4% | [2] 1.45% | [3] 12.3% | [4] -38.5% | [5] -1.15% | [6] -7.7%

COc1ccc(C(C#N)N2CCCN(C(C#N)c3ccc(OC)cc3)C2c2ccccc2)cc1 (configuration not stated)
inactive: [1] -2.1% | [2] 2.95% | [3] -9.05% | [4] -0.2% | [5] -0.1% | [6] 7.1%

COc1ccc(NC(=O)CC(=O)N/N=C(/C)c2cc3cc(N=Nc4ccccc4Cl)ccc3oc2=O)cc1
inactive: [1] 11.3% | [2] 14.2% | [3] 24.1% | [4] 34% | [5] -11.8% | [6] -10.2%

CCCn1cc2c(=O)[nH]c(SC)nc2n1
inactive: [1] -4.95% | [2] -20.8% | [3] -1.35% | [4] -13.1% | [5] -12.7% | [6] 10.8%

N#Cc1cnn(-c2ccc([N+](=O)[O-])cc2)c1N
inactive: [1] 14.8% | [2] -16.6% | [3] 3.85% | [4] -26.6% | [5] 1.7% | [6] 20.5%

CC(C)=CCc1c(O)ccc2ccc(=O)oc12
inactive: [1] 21.6% | [2] 20.1% | [3] 10.2% | [4] 17.9% | [5] 7.3% | [6] 29.4%

CN(C)CCCNc1nc(Cl)nc2nc(-c3ccccc3)c(-c3ccccc3)nc12
inactive: [1] 50.2% | [2] 31% | [3] 60.5% | [4] 36% | [5] 28.9% | [6] 61.2%

Cc1ccc(NC(=O)CCC(=O)C(C#N)c2ccc(Cl)cc2)cc1C (configuration not stated)
inactive: [1] -8.25% | [2] -7.95% | [3] 8.55% | [4] 4.75% | [5] 8.4% | [6] 0.25%

CC1=NN(C(=O)c2ccc(Cl)cc2)C(=O)/C1=C/c1ccc(Cl)cc1
inactive: [1] -28.6% | [2] -47.4% | [3] -69.2% | [4] -19.6% | [5] -33% | [6] -44.2%

Cc1cccc(NS(=O)(=O)c2ccc(Cl)cc2)c1C
active: [1] 98.5% | [2] 98.3% | [3] 98.2% | [4] 98.3% | [5] 98.4% | [6] 98.7%

COC(=O)c1cn2ccc3ccccc3c2c1C(=O)OC
inactive: [1] -3.95% | [2] 2.15% | [3] 9% | [4] -0.25% | [5] -15.7% | [6] 15.5%

O=C1NCCN1CCCl
inactive: [1] 0.7% | [2] -1.25% | [3] -5.15% | [4] 1.5% | [5] 1.65% | [6] 6.25%

COc1cccc(-c2ccccc2)c1
inactive: [1] 7.35% | [2] 10.9% | [3] -11.3% | [4] 3.2% | [5] 14.6% | [6] -16.6%

CCOc1cc(/C=C2\N=C(c3ccccc3)OC2=O)ccc1O
inactive: [1] 5% | [2] 1.2% | [3] 2.6% | [4] -50.8% | [5] -12.8% | [6] -2.75%

COc1ccc(NC(=O)N(C)Cc2ccccc2Cl)cc1
inactive: [1] -0.35% | [2] -10.8% | [3] 1.9% | [4] -12.6% | [5] 11.2% | [6] 0.4%

CC1=CC(=O)c2ccc(F)cc2C1=O
inactive: [1] -11.8% | [2] -3.85% | [3] 15% | [4] -2.9% | [5] -7.95% | [6] 13.8%

CN[C@H]1CCc2cc(OC)c(OC)c(OC)c2-c2ccc(O)c(=O)cc21
inactive: [1] 23.8% | [2] -9.45% | [3] 24.8% | [4] -43.5% | [5] 0.3% | [6] 29.7%

O=C(O)CN1C(=O)/C(=C\c2ccc3ccccc3n2)SC1=S
inactive: [1] 1.9% | [2] 18.9% | [3] 2.85% | [4] -14.1% | [5] 0.4% | [6] 20.6%

CCOC(OCC)C(Cl)(Cl)CCl
inactive: [1] 6.25% | [2] 4.45% | [3] -3.8% | [4] -25.4% | [5] -0.6% | [6] -6.35%

COc1cc(C(=O)NN(C)C)cc(OC)c1OC
inactive: [1] 13.5% | [2] 0.65% | [3] -9.95% | [4] 10.8% | [5] -7.95% | [6] -18.5%

COc1ccc(C(C)=O)cc1CO/N=C1\CSCc2ccccc21
inactive: [1] 22.9% | [2] 12.4% | [3] 34.5% | [4] 22.4% | [5] 48.2% | [6] 12.2%

Cc1ccc(C2SC(N)=Nc3c2c(C)nn3C(=O)c2ccncc2)cc1 (configuration not stated)
inactive: [1] -27.6% | [2] -33.2% | [3] -20% | [4] -21.7% | [5] -28% | [6] -23.6%

CC(C)(C)C(=O)CC(=O)C(C)(C)C.[Cu]
inactive: [1] -10.2% | [2] -9.35% | [3] -4.2% | [4] -56.6% | [5] -26.4% | [6] 9.05%

COc1cc2cccc(NC(=O)c3cc(OC)c(OC)c(OC)c3Br)c2cc1OC
inactive: [1] 31.4% | [2] 12.4% | [3] 16.6% | [4] 19.6% | [5] 44.5% | [6] 20.7%

CCOC1Oc2ccccc2-c2nc(C)c(C#N)cc21 (configuration not stated)
inactive: [1] 1.65% | [2] 7.75% | [3] 15.9% | [4] -66.5% | [5] 15.8% | [6] 12.4%

O=C(OCCNC(=O)N1CCOCC1)OCCNC(=O)N1CCOCC1
inactive: [1] -16.8% | [2] -2% | [3] -8.55% | [4] 40.6% | [5] -3.2% | [6] 11.3%

Cc1ccc(S(=O)(=O)N2N=C(c3ccccc3)CC2c2ccccc2)cc1 (configuration not stated)
active: [1] 83.1% | [2] 87.1% | [3] 88.4% | [4] 81% | [5] 82% | [6] 91%

COc1cc2ccccc2cc1CO
inactive: [1] -4.15% | [2] -4.2% | [3] -3.8% | [4] -16.1% | [5] -22.8% | [6] -0.45%
